# In the supplement of paper PMC6555819:
# Key:
# Test in all cases: PBM binding z-score (relative to random genomic background probes); higher = stronger binding; sequences stand for … in GC…GCGATTGACAGCGTAGAATGAAGG
# [1] = tested on: RARb homodimer (NR concentration 270 nM)
# Summary of the method: (§1)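 Ligand-free nuclear receptor dimers were applied to custom Agilent 4×180K protein-binding microarrays whose double-stranded probes carried direct-repeat seeds, single-nucleotide variants, half-site ablations and random human genomic background sequences in 34-nt variable regions. Incubation lasted 1 h. Binding z-scores were computed against the random background probes from regression-normalized fluorescence.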
# [2] = tested on: RARg:RXRa (NR concentration 270 nM, RXRa partner concentration 90 nM)
# Summary of the method: as §1
# [3] = tested on: RARg homodimer (NR concentration 270 nM)
# Summary of the method: as §1
# [4] = tested on: RXRa DBDmut IVT, anti-RXR (DBD mutation: RXRa K156A/R161A, NR concentration 90 nM)
# Summary of the method: as §1
# [5] = tested on: RXRa homodimer (NR concentration 180 nM)
# Summary of the method: as §1
# [6] = tested on: THRa:RXRa (NR concentration 90 nM, RXRa partner concentration 90 nM)
# Summary of the method: as §1
# [7] = tested on: THRa homodimer (NR concentration 90 nM)
# Summary of the method: as §1
# [8] = tested on: VDR homodimer (NR concentration 270 nM)
# Summary of the method: as §1
Sequence,PBM binding z-score [1],PBM binding z-score [2],PBM binding z-score [3],PBM binding z-score [4],PBM binding z-score [5],PBM binding z-score [6],PBM binding z-score [7],PBM binding z-score [8]
CCTCGGAGGACAACAGGAGGTCAGAGCCGCCAGA,3.53,3.51,3.53,0.0894,1.71,2.8,0.858,0.836
GCTAGTTGGTCAGTAAAACGTCACACACCGGTCG,0.309,-0.139,0.216,-0.207,-0.264,-0.444,-0.619,-0.255
AGAGTGAGGTTATTAAGATCAGGGAATTGCGGTC,1.42,1.12,0.991,1.56,1.82,2.12,1.33,1.97
CAAACTAGGTCAAGCTCAAAGTCGGTTTGTGCCA,3.34,4.06,4.98,1.53,2.55,3.2,1.34,0.374
CCAGACAGGTCAAAGGTAACTCAGTCTGGTACGC,3.43,5.62,4.75,2.47,6.86,3.06,0.0861,0.986
AGAATGACGTTATTAAGATCAGGGAATTGCGGTC,-0.448,-0.146,0.0594,-0.095,-0.18,-0.42,-0.892,-0.318
CGTCCAAAGTCAAGGTCAGTGAAAGAGACTCGAA,3.54,3,3.58,1.13,2.53,3.03,2.06,1.29
ATCTCTAGGTAAAGATAGTTCAATGAATGCAAAT,1.4,1.08,1.05,0.373,0.737,1.05,-0.0901,1.15
CCTTACGGGTCACTAGGTTATAGCACGACGAGCG,3,4.53,4.46,1.22,4.2,2.29,0.139,1.24
TCTTGAAGATCAAGCAGGTTAAGAAAGCCTGAGT,-0.113,-0.172,-0.516,0.456,0.318,0.216,-0.679,-0.115
CAGCCTAGGTCAGTGCCAGTATAGGAGGAACGTT,2.5,2.55,3.53,0.655,0.856,1.44,0.501,-0.0639
AGTCAAAGTTCACTAGGTAACGTGAGATTCAGCT,3.59,4.82,5.55,3.83,3.61,1.87,0.0345,3.17
TAGTCTAGGTCATTCAGGGGCCAGTATAGAAAGC,3.57,5.83,4.7,2.05,2.96,3.63,1.42,1.88
TTATATAGGTAAAGGTGAAAGTCGAACGATATGA,1.64,1.68,1.27,-0.41,2.15,1.44,-0.395,-0.389
GCTTACGGGTCGAAGGTTATAGCATGAATAGAAT,0.86,2.31,1.28,0.891,3.72,1.55,-0.161,0.682
TCTATTTGGTCACGGAGGTCACACACGACGGGTA,4.61,4.91,5.19,1.87,5.34,3.82,3.38,3.22
TAGCCTAGGTCATTTAGGGGCCAGTATAGAAAGC,3.12,5.9,4.36,1.98,2.63,3.47,0.467,1.63
TAGCCTAGCTCATGGGCCAGTATACCACGCGAAC,-0.141,-0.422,-0.314,-1.22,-0.408,-0.643,-0.48,-0.464
CCTGCTAGGTTATGGTCAGCTAATCTACAGTATG,0.748,0.34,0.636,0.299,0.0468,0.383,-0.417,-0.337

Sequence,PBM binding z-score [1],PBM binding z-score [2],PBM binding z-score [3],PBM binding z-score [4],PBM binding z-score [5],PBM binding z-score [6],PBM binding z-score [7],PBM binding z-score [8]
CAAACTAAGTCAAGAGGTCAAAGTCCGCTTCCCG,4.49,5.8,4.46,2.11,6.2,3.92,1.7,4.04
CCGACTGGGGAAAGGTTACCATAACGCACAGCCA,1.86,1.66,0.984,-0.493,2.28,1.13,-0.224,-0.242
CCTCGGAGGACAGAAGGTCTGAGCTGTCCGCTTT,-0.106,-0.159,0.14,-0.0896,-0.825,-0.0206,-0.537,-0.369
CGTCAATGTTCAAGGTAACGTAACAGAAAGCAGC,-0.0496,0.0962,0.453,0.148,0.198,1.56,1.19,0.0285
TCTATTAGTTGATTAGGGCACCCGAAACAGCGGA,0.537,0.623,0.797,1.22,0.445,0.654,0.582,0.203
AGAATGAGGTTATTAAGAACAGGGAATTGCGGTC,0.842,1.14,0.783,2.06,1.67,2.23,0.503,1.27
CCTAGTTGGTCAGGAGGTCACAGACCGGATATGA,4.29,5.27,4.13,0.184,5.2,3.57,2.15,2.05
AGCTCTAGGTAAAGATAGTTCAGTGAATGCAAAT,1.34,0.3,0.62,-0.0733,0.094,0.782,0.107,0.592
ATATGTAGGTTATCTGGTCATTCAGTTTGCGCAT,1.34,1.39,1.15,1.08,1.46,0.737,0.562,1.07
TCTAGTAGATCAAAGGTTAAGAAAGCCGAAGCCT,1.26,1.37,0.721,0.713,3.04,1.19,-0.728,-0.063
CGAACTAGGTCATCCAGGACTGTGAATACATTGA,2.93,4.02,4.47,2.26,2.62,2.95,1.17,1.39
ATATGTCGGTTATCGGGTCATTCAGTTTGCGCAT,2.64,2.72,2.04,1.42,2.51,3.14,2.54,3.21
AGTCAAAGTTCATCTAGGTAACGTTAGATATGCT,3.74,5.6,6.39,4.62,4.96,2.94,0.114,5.6
TTACCAAGGTGAAAGGTCGTTGACGCACGCCTTG,2.87,4.52,2.25,0.212,6.19,3.34,0.822,1.41
ATCTCTTGGTAAAGTTCAGTGAAAGATCGATAGA,2.41,2.08,2.53,2.06,1.04,0.889,0.154,2.21
AGAACGAGGGCAATGAGTTGATTGCACGGGTGGC,0.636,0.81,1.23,1.88,0.475,0.794,-0.344,3
CCTTACGGGTCACTGACAGGTTATACCATTTGGA,3.56,5.73,4.84,1.64,5.54,2.85,0.447,1.41
ACTAGTAGTTGAGACGAGGGCAACCGATAGGTTG,1.26,0.496,0.837,-0.186,0.422,2.71,-0.0205,0.686
ATCGAAAGGTCGAAGCTGAGTATACCCACCCGAA,2.18,3.83,3.5,1.42,4.13,1.73,0.00439,0.746

Sequence,PBM binding z-score [1],PBM binding z-score [2],PBM binding z-score [3],PBM binding z-score [4],PBM binding z-score [5],PBM binding z-score [6],PBM binding z-score [7],PBM binding z-score [8]
TTACCAAGGTGAGCTGAGGTCGCTGATCCAACTC,1.76,1.33,1.22,-0.393,1.2,4.95,2.17,0.556
AGTCAAAGTTCAGGACGTGGTAACGTAAAGCACG,3.13,4.04,4.85,2.76,2.67,2.37,0.614,1.49
CCTGTTAGTTGACCATAAGGGCAACCGAAGCTCG,2.14,1.2,0.916,0.329,0.511,1.88,1.5,0.539
CATACTGGGTCAGCTAGGCCAGAGTAGGGACGGC,2.13,2.65,3.42,-0.42,1.39,1.53,0.0605,-0.0161
CCTCGGAGGACAACAGGAGGTCAGATCTGCCAGA,3.64,3.34,3.12,0.415,1.59,2.81,1.03,1.28
CCTGCCAGGTCATGGTCAGCTAATCTACAGTATG,3.28,4.12,4.46,1.81,3.17,3.64,2.48,0.972
AGAACGAGGGCACGCAGAGTTGATAGCAGAGTAG,1.68,2.85,2.58,2.14,1.73,1.94,0.33,1.86
ATCGAAAGGTCGAGGGGAGTATAGAGAAAGGGAA,2.84,4.18,4.21,1.4,3.94,2.05,0.272,0.958
TGAATGCGGTTATAAGATCAGGGAACGTTGCAAA,-0.46,0.175,0.239,-0.906,-0.0523,-0.183,-0.559,-0.171
TCGAGTAGGTTAGTCCGGGCATTCAGCCAACATA,0.125,-0.242,-0.282,0.0956,-0.186,0.527,-0.31,-0.163
CCAGACAGGTGAAGGGTAACTCAGTCTGGTACGC,0.722,0.492,0.626,-0.69,0.751,0.21,-0.441,-0.55
TTACCAACGTGAAGGTCGTTGATCCCTCTGTAGA,1.24,0.301,0.15,0.665,1.17,1.04,0.438,1.3
CCTTCTGGGCCACGAAAGGTCATTGATTCAGTGA,4.62,4.94,4.61,0.819,5.38,4.04,0.878,2.42
GGAACGAGGGCAAGGTGATAGCAGAGTTTGATGG,2.04,1.26,2.2,1.62,0.928,1.89,0.882,2.05
TCTTGTAGATCGACAGGAGGTTAAGAAAGATCGA,0.302,0.34,0.0753,0.223,0.86,0.713,-0.764,-0.181
TTACCATGGTGAAGGTCGTTGATCCCTCTGTAGA,0.835,0.184,-0.00813,-0.163,1.07,0.611,-0.36,0.502
TCTAGCAGGCCAGAGGCTCACTCAAGAGGTACGG,-0.995,-0.48,-0.695,-0.462,-0.277,-0.767,-1.59,-1.07
CGTCCAAGGTCAGAGAGGTCAGGGAATGCCGAGT,5.34,6.59,7.38,3.45,6.19,4.47,3.11,4.88
